Reference: PubChem BioAssay (NCI)
About 79,000 compounds went through this panel and 15% of them were active in at least one assay; those are over-represented in the sample as a whole. Cut-off read from the data, not from the text of the source: active = growth inhibition above about 70%; inactive = the rest.

Experiments:
[1] = NCI Yeast Anticancer Drug Screen. Data for the rad50 strain (AID 155);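 note: 0% = growth of vehicle-only cultures of the same strain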; settings: S. cerevisiae rad50 strain growth inhibition; at 50.0 µM; hits give high values
Summary of the method: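 A DNA repair-deficient yeast mutant serves as the test organism; compound-induced growth inhibition is calculated against vehicle-treated cells.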

[2] = NCI Yeast Anticancer Drug Screen. Data for the mec2-1 strain (AID 157); settings: S. cerevisiae mec2-1 strain, at 50.0 µM, hits give high values
Summary of the method: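 Strain: mec2-1 (DNA repair/cell cycle alteration). Compound exposure, then growth measured; inhibition expressed relative to vehicle.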

[3] = NCI Yeast Anticancer Drug Screen. Data for the sgs1 mgt1 strain (AID 161);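 note: 0% = growth of cultures given vehicle only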; settings: S. cerevisiae sgs1 mgt1 strain, at 50.0 µM, hits give high values
Summary of the method: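 Inhibition of yeast growth, normalised to vehicle-treated controls, is reported for a strain bearing genetic alterations in DNA damage repair.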

[4] = NCI Yeast Anticancer Drug Screen. Data for the cln2 rad14 strain (AID 165);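 note: 0% = growth equal to vehicle treated cultures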; settings: S. cerevisiae cln2 rad14 strain, at 50.0 µM, hits give high values
Summary of the method: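 Compounds are applied to the cln2 rad14 yeast strain, and growth is then compared with that of vehicle-treated cultures to give inhibition.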

[5] = NCI Yeast Anticancer Drug Screen. Data for the bub3 strain (AID 167); settings: S. cerevisiae bub3 mutant strain, at 50.0 µM, hits give high values
Summary of the method: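 Inhibition values come from growth of compound-treated mutant yeast normalised to vehicle-treated controls.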

[6] = NCI Yeast Anticancer Drug Screen. Data for the mlh1 rad18 strain (AID 175); settings: S. cerevisiae mlh1 rad18 strain growth inhibition; at 50.0 µM; hits give high values
Summary of the method: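 Read-out is yeast growth inhibition, calculated against vehicle-only controls. The compound was applied to a strain engineered with DNA damage repair alterations.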

Measured: growth inhibition

CC1(C)N=C(/C(Cl)=[N+](/[O-])C(=O)c2ccc(F)cc2)C(C)(C)N1O
inactive: [1] -15.5% | [2] -35.3% | [3] -27.2% | [4] 16.7% | [5] -25.8% | [6] -25.9%

CC(C)C(C(N)=O)C(C)C
inactive: [1] 3.6% | [2] -6.4% | [3] -3.65% | [4] 10.7% | [5] 0% | [6] -1.2%

CCc1cc(-c2ccc(OC)cc2)c(C#N)c(=S)n1C1OC(CO)C(O)C(O)C1O (stereo unspecified)
inactive: [1] 4.9% | [2] -3.5% | [3] 6.4% | [4] 0.7% | [5] 3.35% | [6] 7.7%

N#CCC(=O)N/N=C1/C(=O)N(c2cc(Cl)ccc2Cl)C(=O)C(=O)C1c1nc2ccccc2s1 (stereo unspecified)
inactive: [1] 42.8% | [2] 27.8% | [3] 38.1% | [4] 19.9% | [5] -0.5% | [6] 51%

O=C(O)c1ccc(NS(=O)(=O)Cc2ccccc2)cc1
inactive: [1] -14.3% | [2] -24.1% | [3] -41.5% | [4] -22.4% | [5] -36.5% | [6] -6.3%

CC(=O)N1Cc2cncnc2C1
inactive: [1] -0.8% | [2] 5.95% | [3] -2.5% | [4] -17.1% | [5] -0.95% | [6] 23.7%

NCCNCC(O)CO (stereo unspecified)
inactive: [1] -2.4% | [2] -18.6% | [3] -21.4% | [4] -9.5% | [5] 3.9% | [6] 6.15%

C(=C/c1ccccc1)/CN1CCCCC1
inactive: [1] 29.4% | [2] 19.4% | [3] 36% | [4] 11.4% | [5] 37.2% | [6] 29.4%

CNc1ncnc2c1cnn2-c1ccc(Cl)cc1
inactive: [1] -15.8% | [2] -6.85% | [3] -6.75% | [4] -37.4% | [5] 0.3% | [6] 4.25%

Cc1ccc(NC=O)cc1NC=O
inactive: [1] 37.6% | [2] -1.4% | [3] 9.5% | [4] -27.1% | [5] 4.2% | [6] 15.9%

CC1c2c(Cl)nc3ccccc3c2Oc2c1c(Cl)nc1ccccc21
inactive: [1] 7.05% | [2] 5.1% | [3] -6.05% | [4] 18.3% | [5] 5.1% | [6] 22.1%

CN1NC(c2ccccc2)=NN=C1c1ccccc1
inactive: [1] -8.5% | [2] 21.9% | [3] 11.3% | [4] 0.75% | [5] 15.8% | [6] 3.65%

COc1ccc(C=Nc2ccc(O)cc2)cc1
inactive: [1] 5.45% | [2] -2.3% | [3] -8.35% | [4] 34.1% | [5] -22.6% | [6] -13.9%

CC1(C)OCCS1
inactive: [1] -4.2% | [2] 18.1% | [3] 6.7% | [4] 18.6% | [5] 20.6% | [6] 13.9%

COc1nc2c(c(O)c(C)c(=O)n2OC2OC(COC(C)=O)C(OC(C)=O)C(OC(C)=O)C2OC(C)=O)c(=O)n1C (stereo unspecified)
inactive: [1] -2.1% | [2] -15.8% | [3] 7.95% | [4] -7.75% | [5] 0.45% | [6] 2.3%

CCOC(=O)Nc1ccn(C2OC(COC(C)=O)C(OC(C)=O)C2OC(C)=O)c(=O)n1 (stereo unspecified)
inactive: [1] 19.9% | [2] -11.4% | [3] 15.1% | [4] -46.4% | [5] -1.9% | [6] 8.3%

CCOC(=O)NC(=O)c1cn(CC(=O)NCC(=O)NCC(=O)N2CCN(CCn3c(C)nc(C(N)=O)c3N)CC2)c(=O)[nH]c1=O
inactive: [1] 12.8% | [2] 8.9% | [3] 5.25% | [4] -18.8% | [5] 2.75% | [6] -4.85%

COCOC(C)=O
inactive: [1] -9.1% | [2] -6.4% | [3] 3.7% | [4] 0.5% | [5] -12.4% | [6] 1.4%

CCc1nc(Nc2cccc(C)c2)c2cnn(-c3ccccc3)c2n1
inactive: [1] -0.85% | [2] -15.6% | [3] -2.3% | [4] -22.5% | [5] -3.05% | [6] -13.8%

COc1ccccc1NC(=O)C1=C(C)NC(C)=C(C(=O)Nc2ccccc2OC)C1c1ccco1
inactive: [1] -4.8% | [2] -8.65% | [3] 20.4% | [4] 4.3% | [5] 29.4% | [6] -11.9%

Cc1ccc(C(=O)c2ccccc2Cc2cccc3ccccc23)c(C)c1
inactive: [1] 4.35% | [2] 6.6% | [3] 1.2% | [4] -13.7% | [5] 12.6% | [6] -14.5%

CC1(C)N(/N=C/c2ccccc2)C(c2ccccc2)C(c2ccccc2)N1/N=C/c1ccccc1 (stereo unspecified)
inactive: [1] -8.95% | [2] -6.45% | [3] 6.25% | [4] -11.3% | [5] 2.65% | [6] 9.75%

O=C1c2ccc([N+](=O)[O-])cc2C(=O)N1CCBr
inactive: [1] 27.4% | [2] -13.2% | [3] 16.6% | [4] -10.2% | [5] 31.7% | [6] 13.1%

[Cl][Eu]([Cl])[Cl]
inactive: [1] 22.4% | [2] 17.9% | [3] 24.2% | [4] 42.9% | [5] 34.2% | [6] 19.8%

CNc1ccccc1C(=O)N/N=C/c1cccc([N+](=O)[O-])c1
inactive: [1] -0.9% | [2] 1.05% | [3] -39% | [4] -8.6% | [5] 32.5% | [6] -8.9%

COc1ccc2c(ccc3nc(C)[nH]c(=O)c32)c1
inactive: [1] 5.3% | [2] -5.35% | [3] 2.95% | [4] -30.2% | [5] -10.6% | [6] -6.3%

O=S(=O)(c1cccc(C(F)(F)F)c1)N(CCCCCN(S(=O)(=O)c1cccc(C(F)(F)F)c1)S(=O)(=O)c1cccc(C(F)(F)F)c1)S(=O)(=O)c1cccc(C(F)(F)F)c1
inactive: [1] -12.2% | [2] 2.95% | [3] 0.2% | [4] 21.3% | [5] 11.9% | [6] 10.2%

COc1cc2c(cc1OC)C1=NN(c3ccccc3)C(=O)C1CC2 (stereo unspecified)
inactive: [1] 22.8% | [2] 12.6% | [3] 12.3% | [4] -7.2% | [5] 5.55% | [6] 18.8%

O=C(Cc1ccccc1)c1c[nH]c2c(O)ccc(O)c12
inactive: [1] -15.1% | [2] -9.25% | [3] -12.3% | [4] -49.1% | [5] -13.9% | [6] -8.45%

O=C1c2ccccc2C(=O)N1CC1CC(S(=O)(=O)c2ccccc2)=NO1 (stereo unspecified)
inactive: [1] -1.8% | [2] -15.2% | [3] -0.4% | [4] -0.4% | [5] -7.6% | [6] 5%

CCCCCCCC(=O)NS(=O)(=O)c1ccccc1
inactive: [1] 31.7% | [2] 20.7% | [3] 27.8% | [4] 52.2% | [5] 37.2% | [6] 39.8%

S=C1NNC(=S)NN1
inactive: [1] 43.7% | [2] 29.8% | [3] 39.9% | [4] 37.9% | [5] 49.9% | [6] 62.7%

NC(C(=O)O)C1CCCC1 (stereo unspecified)
inactive: [1] 2.8% | [2] -5.1% | [3] -20.8% | [4] -14% | [5] -92.8% | [6] 7.6%

COc1ccc2nccc(NCCCN3CCN(CCCNc4ccnc5ccc(OC)cc45)CC3)c2c1
inactive: [1] 15.8% | [2] 1% | [3] 32.8% | [4] -6.2% | [5] 48.5% | [6] -26.9%

CCC(CC)OCc1ccccc1
inactive: [1] 12.1% | [2] 9.4% | [3] 6.6% | [4] 5.5% | [5] 0.55% | [6] 1.1%

NC(=O)Oc1cccc(OC(N)=O)c1
inactive: [1] 8.95% | [2] -6.25% | [3] 13.9% | [4] 3.8% | [5] 18.8% | [6] 13.6%

c1ccc(-c2cc(CNc3nc4ccccc4s3)on2)cc1
inactive: [1] 19.9% | [2] 10.7% | [3] 9.1% | [4] 5.45% | [5] -4.55% | [6] 9.75%

CC(=C/C=C/C=C(C)\C=C\C=C(\C)C(=O)O)/C=C/C=C(/C)C(=O)O
inactive: [1] 18.1% | [2] -7.95% | [3] 8.65% | [4] 7.75% | [5] 16.4% | [6] 16.9%

Cc1cc(C)[n+]([O-])c(C)c1
inactive: [1] -14.6% | [2] -8.85% | [3] -2.75% | [4] -8.6% | [5] -19.4% | [6] -2.85%

C[C@H](NC(=O)n1c2ccccc2c2ccccc21)C(=O)O
inactive: [1] 2.5% | [2] 5.2% | [3] -20.1% | [4] -5.9% | [5] -1.05% | [6] -2.95%

Cc1ccc(P(=O)(O)O)c([N+](=O)[O-])c1
inactive: [1] 5.4% | [2] 1.7% | [3] -3.65% | [4] -7.2% | [5] -4.35% | [6] 12.9%
